Here are results for 14 molecules from publication PMC12864922, “TDP-43 directly inhibits mRNA accumulation in neurites through modulation of mRNA stability”.

Sequences and labels used below:
B1: ENSMUSG00000058297.451|Spock2 (ssRNA)
RNA: GGGAGUUCUACAGUCCGACGAUCGCUUCGAUAUCCGCAUGCUAAGCAAGCUUCGUGUUUCCUCAGGAGCAAGGUCACACAGGUCAGAUUAUUGUCGGUCCUGCGGGCCUCAUCCUUGAAUAAGCUGCCUGCCCAGUUCCUCCAUCCGUGUUCCUGCCUGCUCCCGUUCCCUUGUUGCGGGCAGGAGAGGUAGGGCUGUGUUGGAAAGAGUUCAACCAAAUUACGGCAGCACCACAUCUUGCCGAGCCCUGGAGCUGCCCUACUAAGAGCCUCCUUAGCCCUGGGUGCUGGGAAGGAUGGUGUACUCUUGCGGUCGCACUAGUGUGGAAUUCUCGGGUGUCAAGG
B2: ENSMUSG00000061578.871|Ksr2 (ssRNA)
RNA: GGGAGUUCUACAGUCCGACGAUCGCUUCGAUAUCCGCAUGCUAUUAGGUCAGAGGUAUCAAUACAUCUCCGGAAACAUCGUCACAGAUACCUAGAGGUACUUCAUUGAUCCCUUGAAAAGCAUGUCUUAAUUCUGUUAAGAUGUCAAUCAAGAUUACACAUCUCACUGCUUCACAGGCCAUCAGGGCCCCAUUCUGAGGUCCUGGGACACUACCCAAACCCUAGCACUCUCCCAGUGACUCUCCUAUGAGUACAUAUGCCAUCCUGCUUCCUUUGUGGCAAAACCCUGGGUCACCCAGAGACACUCUUGCGGUCGCACUAGUGUGGAAUUCUCGGGUGUCAAGG
B3: ENSMUSG00000058297.473|Spock2 (ssRNA)
RNA: GGGAGUUCUACAGUCCGACGAUCGCUUCGAUAUCCGCAUGCUAGCGGGCAGGAGAGGUAGGGCUGUGUUGGAAAGAGUUCAACCAAAUUACGGCAGCACCACAUCUUGCCGAGCCCUGGAGCUGCCCUACUAAGAGCCUCCUUAGCCCUGGGUGCUGGGAAGGAUGGUGUACGUUGGGGAAGUUUGAGGUUGGAGAGAGUAAAUGUGCCUUGAGAGACCACUCAGAGGUCCCAGGAGGAACGGGGGCGGGGCUUAGCCUGGGAGUUCUGGCAGGAGGCAAAGUUGGUGAGAGUCCUGGGACAUCUCUUGCGGUCGCACUAGUGUGGAAUUCUCGGGUGUCAAGG
B4: ENSMUSG00000058297.474|Spock2|15:19 (ssRNA)
RNA: GGGAGUUCUACAGUCCGACGAUCGCUUCGAUAUCCGCAUGCUAAGGAGAGGUAGGGCACACAUGGAAAGAGUUCAACCAAAUUACGGCAGCACCACAUCUUGCCGAGCCCUGGAGCUGCCCUACUAAGAGCCUCCUUAGCCCUGGGUGCUGGGAAGGAUGGUGUACGUUGGGGAAGUUUGAGGUUGGAGAGAGUAAAUGUGCCUUGAGAGACCACUCAGAGGUCCCAGGAGGAACGGGGGCGGGGCUUAGCCUGGGAGUUCUGGCAGGAGGCAAAGUUGGUGAGAGUCCUGGGACAUCUUACCCUCUUGCGGUCGCACUAGUGUGGAAUUCUCGGGUGUCAAGG
B5: ENSMUSG00000058297.472|Spock2 (ssRNA)
RNA: GGGAGUUCUACAGUCCGACGAUCGCUUCGAUAUCCGCAUGCUACUUGUUGCGGGCAGGAGAGGUAGGGCUGUGUUGGAAAGAGUUCAACCAAAUUACGGCAGCACCACAUCUUGCCGAGCCCUGGAGCUGCCCUACUAAGAGCCUCCUUAGCCCUGGGUGCUGGGAAGGAUGGUGUACGUUGGGGAAGUUUGAGGUUGGAGAGAGUAAAUGUGCCUUGAGAGACCACUCAGAGGUCCCAGGAGGAACGGGGGCGGGGCUUAGCCUGGGAGUUCUGGCAGGAGGCAAAGUUGGUGAGAGUCCUGCUCUUGCGGUCGCACUAGUGUGGAAUUCUCGGGUGUCAAGG
B6: ENSMUSG00000058297.471|Spock2 (ssRNA)
RNA: GGGAGUUCUACAGUCCGACGAUCGCUUCGAUAUCCGCAUGCUACGUUCCCUUGUUGCGGGCAGGAGAGGUAGGGCUGUGUUGGAAAGAGUUCAACCAAAUUACGGCAGCACCACAUCUUGCCGAGCCCUGGAGCUGCCCUACUAAGAGCCUCCUUAGCCCUGGGUGCUGGGAAGGAUGGUGUACGUUGGGGAAGUUUGAGGUUGGAGAGAGUAAAUGUGCCUUGAGAGACCACUCAGAGGUCCCAGGAGGAACGGGGGCGGGGCUUAGCCUGGGAGUUCUGGCAGGAGGCAAAGUUGGUGAGACUCUUGCGGUCGCACUAGUGUGGAAUUCUCGGGUGUCAAGG
B7: ENSMUSG00000058297.470|Spock2 (ssRNA)
RNA: GGGAGUUCUACAGUCCGACGAUCGCUUCGAUAUCCGCAUGCUAUGCUCCCGUUCCCUUGUUGCGGGCAGGAGAGGUAGGGCUGUGUUGGAAAGAGUUCAACCAAAUUACGGCAGCACCACAUCUUGCCGAGCCCUGGAGCUGCCCUACUAAGAGCCUCCUUAGCCCUGGGUGCUGGGAAGGAUGGUGUACGUUGGGGAAGUUUGAGGUUGGAGAGAGUAAAUGUGCCUUGAGAGACCACUCAGAGGUCCCAGGAGGAACGGGGGCGGGGCUUAGCCUGGGAGUUCUGGCAGGAGGCAAAGUUGCUCUUGCGGUCGCACUAGUGUGGAAUUCUCGGGUGUCAAGG
B8: ENSMUSG00000058297.471|Spock2|33:37 (ssRNA)
RNA: B6 RNA with U76A, G77C, U78A, G79C, U80A
B9: ENSMUSG00000058297.474|Spock2 (ssRNA)
RNA: B4 RNA with A58U, C59G, A60U, C61G, A62U
B10: ENSMUSG00000058297.472|Spock2|27:31 (ssRNA)
RNA: B5 RNA with U70A, G71C, U72A, G73C, U74A
B11: ENSMUSG00000058297.468|Spock2 (ssRNA)
RNA: GGGAGUUCUACAGUCCGACGAUCGCUUCGAUAUCCGCAUGCUACGUGUUCCUGCCUGCUCCCGUUCCCUUGUUGCGGGCAGGAGAGGUAGGGCUGUGUUGGAAAGAGUUCAACCAAAUUACGGCAGCACCACAUCUUGCCGAGCCCUGGAGCUGCCCUACUAAGAGCCUCCUUAGCCCUGGGUGCUGGGAAGGAUGGUGUACGUUGGGGAAGUUUGAGGUUGGAGAGAGUAAAUGUGCCUUGAGAGACCACUCAGAGGUCCCAGGAGGAACGGGGGCGGGGCUUAGCCUGGGAGUUCUGGCAGCUCUUGCGGUCGCACUAGUGUGGAAUUCUCGGGUGUCAAGG
B12: ENSMUSG00000058297.473|Spock2|21:25 (ssRNA)
RNA: B3 RNA with U64A, G65C, U66A, G67C, U68A
B13: ENSMUSG00000058297.470|Spock2|39:43 (ssRNA)
RNA: B7 RNA with U82A, G83C, U84A, G85C, U86A
B14: ENSMUSG00000058297.469|Spock2 (ssRNA)
RNA: GGGAGUUCUACAGUCCGACGAUCGCUUCGAUAUCCGCAUGCUACCUGCCUGCUCCCGUUCCCUUGUUGCGGGCAGGAGAGGUAGGGCUGUGUUGGAAAGAGUUCAACCAAAUUACGGCAGCACCACAUCUUGCCGAGCCCUGGAGCUGCCCUACUAAGAGCCUCCUUAGCCCUGGGUGCUGGGAAGGAUGGUGUACGUUGGGGAAGUUUGAGGUUGGAGAGAGUAAAUGUGCCUUGAGAGACCACUCAGAGGUCCCAGGAGGAACGGGGGCGGGGCUUAGCCUGGGAGUUCUGGCAGGAGGCACUCUUGCGGUCGCACUAGUGUGGAAUUCUCGGGUGUCAAGG

Changes are numbered by the printed parent chain. Whole data set: some 9,900 sequences, median “r (bound/input frequency ratio)” near 0.7, cut for the highest 2% near 6.5. Shown is part of a subset that was picked to be rich in the highest values.

Chain of TDP-43 (Q13148 whole entry): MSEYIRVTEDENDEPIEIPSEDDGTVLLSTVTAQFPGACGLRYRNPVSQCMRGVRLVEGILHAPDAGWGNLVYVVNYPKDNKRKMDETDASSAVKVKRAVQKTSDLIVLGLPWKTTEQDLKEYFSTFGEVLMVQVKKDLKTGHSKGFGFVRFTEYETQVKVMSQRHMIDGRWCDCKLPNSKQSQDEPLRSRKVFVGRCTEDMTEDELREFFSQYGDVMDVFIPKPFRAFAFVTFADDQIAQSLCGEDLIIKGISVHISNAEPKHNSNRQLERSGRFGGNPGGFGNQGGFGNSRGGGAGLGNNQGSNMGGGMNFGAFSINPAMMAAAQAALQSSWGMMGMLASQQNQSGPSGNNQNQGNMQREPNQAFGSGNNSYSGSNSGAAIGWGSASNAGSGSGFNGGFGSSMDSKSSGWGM

The test addresses TDP-43 (Homo sapiens, UniProt Q13148 1-414). Description: RNA Bind-n-Seq with designed 260-mer pool; 25 mM Tris-HCl, 150 mM KCl, 3 mM MgCl2, BSA (printed 500 mg/mL), 20 units/mL SUPERase IN; pH not stated; 500 nM RNA pool, 1 h, 4 C; TDP-43 5, 50, 500 nM; high values mean tight binding. The following applies: protein: recombinant; tags: SBP (GST cleaved off with PreScission; pGEX-GST-SBP). The method in brief:
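Binding (R) is the ratio of each oligo's mapped-read-normalized abundance in the bound fraction to its abundance in the input. To obtain it, SBP-tagged recombinant TDP-43 (5, 50 or 500 nM) on streptavidin beads was incubated with 500 nM of an in vitro-transcribed 260-nt 3′ UTR oligo pool for 1 h at 4 °C in 25 mM Tris-HCl, 150 mM KCl, 3 mM MgCl2, BSA and SUPERase IN. The RNA retained after washing was released with biotin, then reverse transcribed, amplified by PCR and sequenced.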
Regarding B1, the binding signal was 0.383 R (bound/input frequency ratio).
The value for B2 was 0.301 R (bound/input frequency ratio); that for B3 was 6.95 R (bound/input frequency ratio); that for B4 was 3.2 R (bound/input frequency ratio).
The value for B5 was 7.38 R (bound/input frequency ratio); that for B6 was 7.28 R (bound/input frequency ratio); that for B7 was 8.94 R (bound/input frequency ratio).
The value for B8 was 4.19 R (bound/input frequency ratio).
B9: the binding signal was 5.67 R (bound/input frequency ratio).
Next, B10: 4.63 R (bound/input frequency ratio); B11: 3.47 R (bound/input frequency ratio); B12: 3.59 R (bound/input frequency ratio).
The value for B13 was 5.26 R (bound/input frequency ratio); that for B14 was 2.58 R (bound/input frequency ratio).
